Bioassay records deposited in PubChem by National Center for Advancing Translational Sciences (NCATS).
In the library only some 6.9% were active in any assay of this set; here they are far more common.
Vif-A3G inh: qHTS for Inhibitors of Vif-A3G Interactions: qHTS | DNA dC->dU-editing enzyme APOBEC-3G (Homo sapiens), Q9HC16 | HeLa A3G-eYFP + Vif (tagged APOBEC3G with the HIV-1 protein that degrades it), YFP fluorescence, overnight | Potency, µM (top dose mostly 46.1 µM), for the others: top-dose activity, negative = active, usual class: inhibitors | 410,000 compounds, 0.076% hits | AID 602310, 2012; further: potency means the concentration at half of the fitted maximal effect; on the % scale 0 is the no-effect control and ±100 the full control effect; nearly all actives have a fitted effect of over 60% in size
Target sequence (Q9HC16 whole entry, looked up): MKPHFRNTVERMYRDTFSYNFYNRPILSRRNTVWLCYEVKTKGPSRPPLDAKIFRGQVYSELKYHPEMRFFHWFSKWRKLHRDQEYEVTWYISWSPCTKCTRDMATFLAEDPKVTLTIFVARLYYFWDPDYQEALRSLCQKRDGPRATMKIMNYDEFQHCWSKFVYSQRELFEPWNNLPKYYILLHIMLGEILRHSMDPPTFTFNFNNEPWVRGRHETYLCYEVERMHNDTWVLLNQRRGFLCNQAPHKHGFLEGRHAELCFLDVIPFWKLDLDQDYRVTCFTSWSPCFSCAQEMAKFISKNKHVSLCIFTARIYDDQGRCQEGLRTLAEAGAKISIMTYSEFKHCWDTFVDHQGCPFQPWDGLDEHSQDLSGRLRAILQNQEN
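HeLa cells stably expressing Vif and C-terminally eYFP-tagged A3G, seeded overnight at 37 deg C, then exposed to compound by pintool overnight at 37 deg C. Rise in yellow fluorescence (Ex 488/Em 500-530, Acumen) marks blocked Vif-driven A3G degradation.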
SW480 rerep: A quantitative high throughput screen for small molecules that induce DNA re-replication in SW480 colon adenocarcinoma cells; Potency, µM (titrated, usually from 46.1 µM), inactives show at the top dose re-replication activation, usual class: activators; 340,000 compounds, 1.8% hits; SW480 DNA re-replication, Hoechst DNA content imaging, 48 h; AID 624297, 2012; further: potency means the concentration at half of the fitted maximal effect; % of control where 0% means no effect; nearly all actives have a fitted effect of over 55% in size
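Quantitative HTS format with DMSO vehicle controls; 48 hr drug incubation at 37 C, then 40 min Hoechst staining and scanning imager measurement at 405 nm excitation.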
MCF10A rereplic: A quantitative high throughput screen for small molecules that induce DNA re-replication in MCF 10a normal breast cells; MCF 10A DNA re-replication, Hoechst nuclear intensity, 48 h; Potency, µM (top dose mostly 46.1 µM), inactives show top-dose activity, positive = re-replication, hits mostly activators; 350,000 compounds, 2.9% hits; AID 624296, 2012; further: potency means the concentration at half of the fitted maximal effect; % of control where 0% means no effect; nearly all actives have a fitted effect of over 50% in size
Vif-A3F inh: qHTS for Inhibitors of Vif-A3F Interactions: qHTS; 390,000 compounds, 0.2% hits; Potency, µM (titrated, usually from 46.1 µM), inactives show at the highest dose activity, negative = active; HeLa A3F-eYFP + Vif (tagged APOBEC3F with the HIV-1 protein that degrades it), YFP fluorescence increase; further: potency means the concentration at half of the fitted maximal effect; % of control where 0% means no effect; nearly all actives have a fitted effect of over 65% in size
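HeLa cells stably expressing A3F-eYFP plus Vif, plated and incubated overnight at 37 deg C, then exposed to compounds overnight at 37 deg C. Blocked degradation read as raised yellow fluorescence (Ex 488/Em 500-530).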
Giardia kill: Small Molecules that selectively kill Giardia lamblia: qHTS. Giardia lamblia trophozoite viability. activity change, % at 7.66 µM, hits read low. 340,000 compounds, 0.15% hits. AID 540267, 2011; in the data active means activity change below about -80%; inconclusive means between about -30% and that limit;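 further: parasites exposed to compound for two days anaerobically before the ATP read; on the % scale 0 is the no-effect control and ±100 the full control effect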
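Luminescent ATP signal served as the viability read-out, measured 15-30 min after adding ATP detection reagent to trophozoites that had been incubated with compounds for 48 hrs at 37 deg C anaerobically at 100 cells/well.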
IL1B secr inh: qHTS for Inhibitors of Inflammasome Signaling: IL-1-beta AlphaLISA Primary Screen; THP-1 LPS/ATP IL-1B secretion, AlphaLISA, 16 h; stronger effect = lower value; activity change, % at 57.5 µM; 360,000 compounds, 4.7% hits; AID 743279, 2014; in the data active means activity change below about -50%; inconclusive means mostly about -30% to -49%; further: on the % scale 0 is the no-effect control and ±100 the full control effect
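Secreted IL-1B measured by AlphaLISA bead assay after 16 h compound exposure of THP-1 cells; compounds (final up to 57.5 uM) added 1 h before LPS (250 ng/mL) and ATP (1.25 mM) stimulation; lower signal means less secretion.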
The depositor's hits bear a star; ? = inconclusive; · = no result given; [ ] = remark or other dose. Unless noted, the call rests on the fitted dose curve; in most records, active means well fitted curve in the direction sought with a large enough effect; inconclusive means small, poorly fitted or top-dose-only effect, or another doubt; inactive means no such curve, though single readings can be large; an effect the other way counts as inactive or inconclusive.

SMILES | Vif-A3G inh | SW480 rerep | MCF10A rereplic | Vif-A3F inh | Giardia kill | IL1B secr inh
CC(NC(=O)Cc1cccs1)c1ccc2c(c1)OCO2 (configuration not stated) | 6.0% | -5.9% | 1.8% | -3.0% | 1.0 | 0.0
CC(=O)N1CCc2cc(Br)cc(S(=O)(=O)N3CCN(c4cccc(C)c4)C(C)C3)c21 (configuration not stated) | 1.5% | · | · | 0.3% | · | ·
C=C1Nc2ccccc2C(=O)N1c1ccc(C(=O)N2CCN(C(=O)c3ccco3)CC2)cc1 | 3.1% | · | · | · | -19.2 | ·
CCOc1cc(CNC(=O)c2ccc3nc(CCc4ccccc4)oc3c2)ccc1OC | -1.7% | · | · | -1.8% | · | ·
CCOC(=O)CNC(=O)c1cc2c(=O)n(CC)c3ccccc3c2s1 | 3.4% | · | · | -6.1% | · | ·
CCCCn1c(=N)n(CCOc2ccc(C)cc2)c2ccccc21 | -0.7% | 18.4µM* | ? | 2.6% | -26.6 | ·
C/C(N)=C(/C#N)C(=O)CSc1nnc(COc2cc(C)ccc2C)o1 | 1.0% | 19.9% | 18.4µM* | 2.3% | -6.6 | 14.5
COc1nc(NCCc2ccc(OC)c(OC)c2)nc(Nc2ccccc2)n1 | -11.6% | ? | 3.7% | 1.4% | -10.4 | -81.2*
CCOC(=O)C1=C(CP(=O)(c2ccccc2)c2ccccc2)NC(=O)NC1c1ccc(Cl)cc1 (configuration not stated) | -1.0% | 7.5% | 15.3% | 3.7% | -9.4 | -55.4*
CC(CCCN1CCCC1)Nc1ccnc2cc(Cl)ccc12 (configuration not stated) | 1.1% | ? | 4.6% | -2.9% | -4.9 | ?
COc1ccc(/C=N/NC(=O)CCn2cnc(-c3ccccc3)c2-c2ccccc2)cc1OC | ? | 20.6µM* | 8.2µM* | -6.1% | -20.9 | 16.3
Cc1cc(C)c(NC(=O)Cn2c(=O)n(-c3ccc(F)cc3)c(=O)c3c(C)c(C(=O)N(C)C)sc32)c(C)c1 | -2.3% | · | · | -8.5% | · | ·
COc1cccc(Nc2c3c(nc4nncn24)CCC3)c1 | 0.9% | · | · | -3.7% | · | ·
O=C(CN1CCN(c2nc(-c3ccc(Cl)cc3)cs2)CC1)NCc1ccco1 | -0.5% | 11.0% | 9.2µM* | -2.0% | -22.2 | -8.5
O=C(c1ccc(Br)o1)N1CCN=C1SCc1cccnc1 | -1.1% | -0.4% | -0.3% | -14.3% | -4.3 | -54.2*
COC(=O)C(CC(C)C)NC(=O)C(Cc1ccccc1)NC(=O)C1CCCN1C(=O)OC(C)(C)C (configuration not stated) | 0.3% | -10.4% | 28.5% | -1.7% | 7.3 | -70.5*
COc1cccc(CNc2cnc3ccccc3c2)c1O | 1.6% | -8.7% | ? | 0.3% | -1.6 | -54.3*
CSc1nn(CC(=O)Nc2cc(C)ccc2C)c(N)c1S(=O)(=O)c1ccccc1 | -1.4% | · | · | 1.6% | · | ·
COc1ccc(C2c3ccc4ccccc4c3Oc3ncn(CCCO)c(=N)c32)cc1 (configuration not stated) | -10.0% | ? | ? | 6.2% | 8.6 | -69.2*
CCCn1c(C(=O)OC)cc2c1ccn2-c1ccc(F)cc1 | -6.3% | 7.7% | 23.1µM* | -6.9% | -0.5 | -17.7
CCCC(=O)N1CCN(c2ccc(NC(=O)c3cccs3)cc2Cl)CC1 | 0.5% | 0.4% | -5.3% | -3.1% | -0.8 | -84.4*
CCOc1cc(/C=C2\C(=O)N(CCc3ccc(OC)c(OC)c3)C(C)=C2C(=O)OC)ccc1O | 2.0% | ? | 25.9% | 1.8% | 5.5 | ?
COc1ccccc1/C=N/NC(=O)c1cc2c(ccc3ccccc32)o1 | ? | ? | ? | 2.7% | 14.0 | -8.9
CCOC(=O)C1=C(CSc2nc3ccccc3s2)NC(=O)NC1c1ccc(OC)cc1 (configuration not stated) | 0.8% | -2.4% | 5.4% | -5.9% | 0.7 | -86.0*
CC(C)c1ccc(NC(=O)c2cc(S(=O)(=O)NCC3COc4ccccc4O3)ccc2F)cc1 (configuration not stated) | -8.7% | ? | ? | -29.0% | -12.7 | -68.7*
SMILES | Vif-A3G inh | SW480 rerep | MCF10A rereplic | Vif-A3F inh | Giardia kill | IL1B secr inh
Fc1ccccc1N1CCN(c2nnc(C(F)(F)F)c3nnn(Cc4ccccc4)c23)CC1 | 4.1% | · | · | -2.3% | · | ·
CC(C)(C)C1CCc2c(sc3nc(-c4cc5ccccc5oc4=O)[nH]c(=O)c23)C1 (configuration not stated) | 4.0% | · | · | 2.9% | · | ·
Cc1occc1C(=O)NCc1nc(-c2ccccc2)no1 | -6.1% | -7.7% | 14.6% | 10.2% | 10.1 | -19.3
COC(=O)c1sc(N2C(=O)c3oc4cc(C)c(C)cc4c(=O)c3C2c2ccccc2F)nc1C (configuration not stated) | 1.5% | · | · | -11.7% | · | ·
Cc1cc(N(C)C)ccc1/C=C/c1ccnc2ccccc12 | -1.0% | · | · | · | · | ·
N=c1n(Cc2ccccc2Cl)c2ccccc2n1CC(O)c1ccco1 (configuration not stated) | 0.2% | -0.6% | -1.1% | 7.9% | -2.9 | -3.6
CCc1ccc(NC(=O)C2CCN(c3cc(C)nc4c(-c5ccc(Cl)cc5)c(C)nn34)CC2)cc1 | -6.2% | · | · | 0.7% | · | ·
CCCNC(=S)Nc1ccc(Cl)cc1Cl | 1.7% | -2.9% | 15.6% | -1.6% | -16.8 | 13.2
COc1ccc(-n2c(C)cc(/C=C3/SC(=S)N(C)C3=O)c2C)cc1 | -1.3% | -85.6% | -8.3% | -12.6% | 22.8 | -7.1
O=C(Nc1ccccc1)NN(C(=O)CCl)c1ccccc1 | ? | 5.8µM* | 8.2µM* | 1.6% | 10.9 | -96.1*
O=S(Cc1cc(Sc2ccccc2)nc(-c2ccccc2)n1)c1ccccc1 (configuration not stated) | 2.8% | ? | 23.1µM* | -0.9% | -4.8 | -7.3
O=C(Cn1ncc2c3ccccc3n(Cc3ccccc3F)c2c1=O)NCCCN1CCCC1=O | -2.3% | -23.9% | 3.5% | -6.0% | -15.2 | -52.7*
Cc1ccc(NC(=O)CSc2ccccc2NC(=O)c2ccccc2)cc1Cl | -3.4% | 5.1% | 20.6µM* | -17.0% | -21.7 | ?
O=[N+]([O-])c1cccc(-c2csc(Nc3ccccc3)n2)c1 | -7.0% | ? | -5.9%[9.22 µM] | 11.2% | -11.3 | -104.9*
N#CC1=C(N)NC(SCc2ccc(F)cc2)=C(C#N)C12CCCCC2 | ? | ? | 8.2µM* | -0.1% | -19.8 | -9.3
O=C(Oc1ccccc1F)c1nc(SCc2ccccc2F)ncc1Cl | -2.7% | · | · | 3.0% | · | ·
CCCCNC(=O)c1cc(-c2ccc(OC)cc2)nc2n[nH]c(-c3cccc([N+](=O)[O-])c3)c12 | 0.0% | · | · | -1.2% | · | ·
